In the library only some 7.3% were active in any assay of this set; here they are far more common.
HCMV inh – inhibitors of human cytomegalovirus | HFF cells, HCMV-luciferase reporter, 72 h; active compounds read low | activity change, negative = inhibition, % at 57.5 µM | actives 4.5% (n = 410,000); in the data active means activity change below about -60%; inconclusive means no clear call, values can overlap the other calls; inactive means above about -39%
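Two compound doses tested in HFFs infected with HCMV-luciferase, MOI 1 PFU/cell, 72 h at 37C. Lysate luminescence read with OneGlo; data normalized against buffer-only and 10uM Salinomycin inhibitor controls.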
FMDV antiviral – foot and mouth disease virus antiviral activity. Potency, µM (titrated, usually from 57.9 µM), for inactives: at the highest dose activity change, negative = inhibition, hits mostly inhibitors. FMDV antiviral cell-based qHTS. AID 1159524. actives 1.2% (n = 410,000); calls by dose curve; tested in HEK293T cells; further: read-out not given here; potency means the concentration at half of the fitted maximal effect; nearly all actives have a fitted effect of over 45% in size
AmpC inh no detg – blocks E. coli AmpC beta-lactamase in detergent-free assay. P00811. AmpC nitrocefin hydrolysis, absorbance 480 nm, 0.0001% Triton. Potency, µM (series often up to 57.1 µM), without a hit: top-dose activity change, negative = inhibition, most hits filed as inhibitors. actives 0.52% (n = 330,000);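 further: potency means the concentration at half of the fitted maximal effect; plate controls were no compound for no effect and no enzyme for full effect; nearly all actives have a fitted effect of over 20% in size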
Target sequence (P00811 whole entry, looked up): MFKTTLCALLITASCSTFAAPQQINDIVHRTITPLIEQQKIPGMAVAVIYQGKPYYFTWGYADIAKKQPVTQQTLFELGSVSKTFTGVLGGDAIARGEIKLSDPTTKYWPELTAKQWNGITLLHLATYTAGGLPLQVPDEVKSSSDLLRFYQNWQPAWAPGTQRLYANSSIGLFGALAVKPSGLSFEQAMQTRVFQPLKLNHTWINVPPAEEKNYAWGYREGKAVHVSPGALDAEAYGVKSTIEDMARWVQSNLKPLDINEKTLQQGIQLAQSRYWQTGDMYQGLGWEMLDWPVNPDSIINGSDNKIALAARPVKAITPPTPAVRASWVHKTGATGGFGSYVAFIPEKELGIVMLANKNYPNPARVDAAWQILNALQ
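AmpC (5.3 nM in the dispensed reagent) in 20 mM phosphate pH 7.0 with 0.01% (detergent screen) or 0.0001% Triton X-100 was preincubated with compounds for 15 min at room temperature. Nitrocefin was then added from an 800 uM solution, and hydrolysis was followed at 480 nm.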
AmpC inh detg – inhibitors of E. coli AmpC beta-lactamase with detergent; P00811; AmpC hydrolysis of nitrocefin, absorbance 480 nm, 0.01% Triton; Potency, µM (doses to about 114 µM), without a hit: at the highest dose activity change, negative = inhibition, usual class: inhibitors; actives 0.041% (n = 370,000);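 further: potency means the concentration at half of the fitted maximal effect; 0% = no-compound wells and -100% = no-enzyme wells; nearly all actives have a fitted effect of over 25% in size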
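20 mM phosphate pH 7.0 + 0.01% (detergent screen) or 0.0001% Triton X-100; 5.3 nM AmpC reagent; cpd preinc 15 min RT; nitrocefin (800 uM stock) to start; A480 q20 s × 4 min; Activity was normalised to no-enzyme and no-compound control wells.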
HCV inhibitor – inhibitors of hepatitis C virus infection; Huh7.5.1 HCVcc-Cre infection, luciferase reporter, 44 h; Potency, µM (doses to about 41.8 µM), without a hit: at the highest dose activity change, negative = inhibition, hits mostly inhibitors; actives 3.4% (n = 340,000); further: potency means the concentration at half of the fitted maximal effect
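1,000 cells/well; 4 h culture; + compound; + HCVcc-Cre (~0.5 moi); 44 h; luciferase substrate, RT 15 min; read 15 sec.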
* = called active by the depositor. Unless noted, the call rests on the fitted dose curve; in most records, active means well fitted curve in the direction sought with a large enough effect; inconclusive means small, poorly fitted or top-dose-only effect, or another doubt; inactive means no such curve, though single readings can be large; an effect the other way counts as inactive or inconclusive. Unless noted, on the % scale 0 is the no-effect control and ±100 the full control effect.

O=C(Nc1ccc(F)c(F)c1)C1CCN(S(=O)(=O)c2cccc3nonc23)CC1 was read as HCMV inh -77*, FMDV antiviral 20µM*, AmpC inh no detg -47%, AmpC inh detg inconclusive and HCV inhibitor inconclusive.
`Cc1ccc(Sc2cc(C(=O)NCCN(C)C)c3ccccc3n2)cc1` gave HCMV inh -38, FMDV antiviral 10%, AmpC inh no detg 34%, AmpC inh detg -10% and HCV inhibitor -24%.
O=C(CSc1nc2ccccc2c(=O)n1-c1ccc(F)cc1F)Nc1ccc2c(c1)CCC2 was read as HCMV inh -72*, FMDV antiviral -14%, AmpC inh no detg -9%, AmpC inh detg 2% and HCV inhibitor inconclusive.
`C=C(C)COc1ccc(-c2n[nH]c(C)c2-c2ccc(Br)cc2)c(O)c1` gave HCMV inh -77*, AmpC inh no detg -19%, AmpC inh detg -14% and HCV inhibitor inconclusive.
For Cc1cnc(-n2ncc(C(=O)NCCN3CCOCC3)c2C2CC2)nc1-c1cccs1 the results were FMDV antiviral 5%.
For O=c1c2ccccc2nc(-c2ccc(Cl)c(Cl)c2)n1O the results were HCMV inh -63*, FMDV antiviral -23%, AmpC inh no detg -27%, AmpC inh detg 0% and HCV inhibitor -4%.
Screening CC(CO)Nc1nc(SCc2ccccc2)nc2sc3c(c12)CCC3 (stereo not given) returned HCMV inh inconclusive, FMDV antiviral -23%, AmpC inh no detg -8%, AmpC inh detg -1% and HCV inhibitor 13µM*.
Screening COc1cc(C(=O)Nc2cccc(C)n2)ccc1OCC(=O)N1CCOCC1 returned HCMV inh 0, FMDV antiviral -13%, AmpC inh no detg -3%, AmpC inh detg -9% and HCV inhibitor 4%.
For Cc1ccc(NC(=O)C(=O)NCC(c2cccnc2)N2CCc3ccccc32)cc1Cl (stereo not given) the results were HCMV inh 15, FMDV antiviral -8% and AmpC inh detg -2%.
CN(C)c1ccc(-c2noc(C3CCN(C(=O)Nc4ccc(Cl)cc4)CC3)n2)cc1 was read as HCMV inh 18, FMDV antiviral inconclusive, AmpC inh no detg -18%, AmpC inh detg -4% and HCV inhibitor inconclusive.
For CC(C)Nc1ncnc2ccc(Br)cc12 the results were HCMV inh -96*, FMDV antiviral inconclusive, AmpC inh no detg -14%, AmpC inh detg inconclusive and HCV inhibitor inconclusive.
`COC(=O)c1nn(-c2ccc3c(c2)OCO3)cc1O` gave HCMV inh 62, FMDV antiviral 6%, AmpC inh no detg -3%, AmpC inh detg 0% and HCV inhibitor -8%.
Screening CC#CC[N+](C)(C)CCCCCCCCCC returned HCMV inh -65*, FMDV antiviral -4%, AmpC inh no detg 45%, AmpC inh detg 1% and HCV inhibitor inconclusive.
For CC(C)(C)[Si](C)(C)OCc1ccc(-c2c3c(cc4ccc(Cl)cc24)CCC3=O)cc1 the results were HCMV inh 1.
`O=C(Nc1cccc(S(=O)(=O)NC2=NCCCCC2)c1)c1cc(-c2ccccc2Cl)nc2ccccc12` gave HCMV inh -64*, FMDV antiviral -17%, AmpC inh no detg -8%, AmpC inh detg inconclusive and HCV inhibitor inconclusive.
Screening COc1ccc(C(=O)NCC(c2ccc(N(C)C)cc2)N2CCc3ccccc32)cc1 (stereo not given) returned HCMV inh -71*, FMDV antiviral -18% and AmpC inh detg 15%.
C#Cc1cccc(-n2nnc(C(=O)OC)c2-c2ccccc2)c1 was read as HCMV inh -102*, FMDV antiviral inconclusive, AmpC inh no detg -33%, AmpC inh detg -11% and HCV inhibitor 3%.
For CCOc1cccc2sc(N(CCN(C)C)C(=O)c3cc4ccccc4cc3OC)nc12 the results were HCMV inh -39, FMDV antiviral -13%, AmpC inh no detg 188%, AmpC inh detg -6% and HCV inhibitor 14µM*.
For CC1CCCC(NC(=O)COC(=O)c2ccc(N(C)C)cc2)C1C (stereo not given) the results were HCMV inh 4, FMDV antiviral -3%, AmpC inh no detg 0%, AmpC inh detg 1% and HCV inhibitor 2.8µM*.
`CCCC(=O)Nc1c2c(nn1-c1ccc(C)cc1)CS(=O)(=O)C2` gave HCMV inh 50, FMDV antiviral -15%, AmpC inh no detg -15%, AmpC inh detg -10% and HCV inhibitor 15%.
Screening CC12CC(NC(=O)N1c1cccc(C(=O)NCc3ccccn3)c1)c1ccccc1O2 (stereo not given) returned HCMV inh -27, FMDV antiviral -13%, AmpC inh no detg 14%, AmpC inh detg -23% and HCV inhibitor 15%.
COc1ccc2nc(N(Cc3cccnc3)C(=O)C3CCCCC3)sc2c1 was read as HCMV inh inconclusive, FMDV antiviral 10% and AmpC inh detg 2%.
Screening CCN(CC)c1ccc(C(=C2C=CC(=[N+](CC)CC)C=C2)c2ccc(N(CC)CC)cc2)cc1 returned HCMV inh -105*, FMDV antiviral 8.9µM* and HCV inhibitor 1.8µM*.
`Cc1ccc(CNC(=O)c2cc3c(=O)n4ccccc4nc3n(Cc3ccco3)c2=N)cc1` gave HCMV inh -26, FMDV antiviral inconclusive, AmpC inh no detg 27%, AmpC inh detg inconclusive and HCV inhibitor inconclusive.
For NC(N)=N/N=C/c1cn(-c2ccccc2)nc1-c1cccs1 the results were HCMV inh -98*, FMDV antiviral inconclusive, AmpC inh no detg -8%, AmpC inh detg -5% and HCV inhibitor inconclusive.
Screening N#C/C(=C(\O)Cc1ccccc1)c1nc2ccccc2[nH]1 returned HCMV inh 2, FMDV antiviral 11%, AmpC inh no detg -23%, AmpC inh detg 0% and HCV inhibitor -9%.
CCc1nc2c(OCCC3CCCCC3)cccn2c1N(C)C(=O)c1cccs1 was read as HCMV inh -16 and FMDV antiviral 28µM*.
`COc1ccc(N2Cc3ccccc3C2=NC(=O)c2cncc(Br)c2)cc1` gave HCMV inh -81*, FMDV antiviral 45%, AmpC inh no detg -9%, AmpC inh detg inconclusive and HCV inhibitor 3%.
`CCOC(=O)[C@H]1[C@H]2COc3ccccc3[C@@H]2N2C(=O)c3ccc(C)cc3NC(=O)[C@@]12C` gave HCMV inh -19, FMDV antiviral -22%, AmpC inh no detg -32%, AmpC inh detg -3% and HCV inhibitor -12%.
